Reference: PubChem BioAssay AID1159580 (chemical genetic matrix, 2015)
Where “and” joins values, the source holds several entries; their conditions need not be identical. Identical values can stand only once. The whole screen tested about 5,500 compounds, of which about 2,000 (36%) were called active. Not shown: some 18% with an inconclusive outcome. Cut-off read from the data, not from the text of the source: active = normalized growth mostly below about 0.91 (no sharp cut-off); inconclusive = no clear call, values can overlap the other calls; inactive = mostly above about 0.92. This is one part of the list.

Experiment: chemical genetic growth profiling, strain panel (AID 1159580);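 note: tested at 20 µM; growth read once vehicle control cultures reached saturation at 30 °C; 1 = growth at the plate median or of vehicle wells; lower values mean less growth of the strain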
Settings: growth OD

Measured: normalized growth

CC(C)OC(=O)C(C)(C)Oc1ccc(C(=O)c2ccc(Cl)cc2)cc1
inactive: S. cerevisiae deletion strains, locus YJR075W, strain HOC1, hits give low values 0.957 and 0.996 | S. cerevisiae deletion strains, locus YKL009W, strain mrt4, hits give low values 0.906 | S. cerevisiae deletion strains, locus YKL068W, hits give low values 0.987 | S. cerevisiae deletion strains, locus YKL085W, strain MDH1 (second series), hits give low values 0.947 | S. cerevisiae deletion strains, locus YKL085W, strain MDH1, hits give low values 0.947 | S. cerevisiae deletion strains, locus YKL160W, strain elf1, hits give low values 0.987 | S. cerevisiae deletion strains, locus YKL190W, strain CNB1, hits give low values 0.974 | S. cerevisiae deletion strains, locus YKR001C, strain vps1, hits give low values 0.971 | S. cerevisiae deletion strains, locus YKR026C, strain gcn3, hits give low values 0.959 | S. cerevisiae deletion strains, locus YKR091W, strain srl3, hits give low values 0.977 | S. cerevisiae deletion strains, locus YLL001W, strain dnm1, hits give low values 0.96 | S. cerevisiae deletion strains, locus YLL026W, hits give low values 0.969 | S. cerevisiae deletion strains, locus YLL041C, strain sdh2, hits give low values 0.975 | S. cerevisiae deletion strains, locus YLR027C, strain aat2, hits give low values 0.967 | S. cerevisiae deletion strains, locus YLR039C, strain RIC1, hits give low values 0.935 | S. cerevisiae deletion strains, locus YLR058C, strain SHM2, hits give low values 1 | S. cerevisiae deletion strains, locus YLR102C, strain apc9, hits give low values 0.988 | S. cerevisiae deletion strains, locus YLR113W, strain HOG1, hits give low values 0.942 | S. cerevisiae deletion strains, locus YLR221C, strain rsa3, hits give low values 0.976 | S. cerevisiae deletion strains, locus YLR258W, strain gsy2, hits give low values 0.957 | S. cerevisiae deletion strains, locus YLR262C, strain YPT6 (second series), hits give low values 0.962 | S. cerevisiae deletion strains, locus YLR262C, strain YPT6, hits give low values 0.984 | S. cerevisiae deletion strains, locus YLR268W, strain sec22, hits give low values 0.971 | S. cerevisiae deletion strains, locus YLR320W, strain mms22, hits give low values 0.96 | S. cerevisiae deletion strains, locus YLR330W, strain CHS5, hits give low values 1.01 | S. cerevisiae deletion strains, locus YLR342W, strain FKS1 (second series), hits give low values 1.12 | S. cerevisiae deletion strains, locus YLR342W, strain FKS1, hits give low values 0.955 | S. cerevisiae deletion strains, locus YLR357W, strain rsc2, hits give low values 0.957 | S. cerevisiae deletion strains, locus YLR370C, strain arc18, hits give low values 0.967 | S. cerevisiae deletion strains, locus YLR371W, strain rom2, hits give low values 0.986 | S. cerevisiae deletion strains, locus YLR384C, strain iki3, hits give low values 0.971 | S. cerevisiae deletion strains, locus YLR418C, strain cdc73, hits give low values 0.879 | S. cerevisiae deletion strains, locus YML016C, strain PPZ1, hits give low values 1.01 | S. cerevisiae deletion strains, locus YML032C, strain rad52, hits give low values 0.984 | S. cerevisiae deletion strains, locus YML120C, strain ndi1, hits give low values 0.964 | S. cerevisiae deletion strains, locus YML124C, strain tub3, hits give low values 0.982 | S. cerevisiae deletion strains, locus YMR058W, strain fet3, hits give low values 0.987 | S. cerevisiae deletion strains, locus YMR078C, strain ctf18, hits give low values 0.982 | S. cerevisiae deletion strains, locus YMR125W, strain sto1, hits give low values 0.942 | S. cerevisiae deletion strains, locus YMR129W, hits give low values 0.97 | S. cerevisiae deletion strains, locus YMR205C, strain PFK2, hits give low values 0.923 | S. cerevisiae deletion strains, locus YMR223W, strain ubp8, hits give low values 0.958 | S. cerevisiae deletion strains, locus YMR231W, strain pep5, hits give low values 0.969 | S. cerevisiae deletion strains, locus YMR263W, strain SAP30, hits give low values 1 | S. cerevisiae deletion strains, locus YMR307W, strain GAS1, hits give low values 0.807 and 0.993 | S. cerevisiae deletion strains, locus YNL067W, strain RPL9B, hits give low values 0.973 | S. cerevisiae deletion strains, locus YNL071W, strain lat1, hits give low values 0.941 | S. cerevisiae deletion strains, locus YNL128W, strain TEP1, hits give low values 1.01 | S. cerevisiae deletion strains, locus YNL153C, strain GIM3, hits give low values 1.01 and 1.02 | S. cerevisiae deletion strains, locus YNL175C, strain NOP13, hits give low values 1.02 | S. cerevisiae deletion strains, locus YNL183C, strain NPR1, hits give low values 0.893 | S. cerevisiae deletion strains, locus YNL197C, strain WHI3, hits give low values 1.03 | S. cerevisiae deletion strains, locus YNL209W, strain ssb2, hits give low values 0.983 | S. cerevisiae deletion strains, locus YNL224C, strain SQS1, hits give low values 0.991 | S. cerevisiae deletion strains, locus YNL233W, strain BNI4, hits give low values 0.978 | S. cerevisiae deletion strains, locus YNL248C, strain rpa49, hits give low values 0.997 | S. cerevisiae deletion strains, locus YNL250W, strain rad50, hits give low values 0.989 | S. cerevisiae deletion strains, locus YNL271C, strain bni1, hits give low values 0.985 | S. cerevisiae deletion strains, locus YNL298W, strain CLA4, hits give low values 0.992 | S. cerevisiae deletion strains, locus YNL307C, strain MCK1, hits give low values 0.973 | S. cerevisiae deletion strains, locus YNL322C, strain KRE1 (second series), hits give low values 0.983 | S. cerevisiae deletion strains, locus YNL322C, strain KRE1, hits give low values 1.01 and 0.984 | S. cerevisiae deletion strains, locus YNR049C, strain mso1, hits give low values 0.98 | S. cerevisiae deletion strains, locus YNR052C, strain pop2, hits give low values 0.991 | S. cerevisiae deletion strains, locus YOL006C, strain TOP1, hits give low values 0.61 | S. cerevisiae deletion strains, locus YOL012C, strain htz1 0.615 | S. cerevisiae deletion strains, locus YOL147C, strain pex11, hits give low values 0.984 | S. cerevisiae deletion strains, locus YOR001W, strain rrp6, hits give low values 0.99 | S. cerevisiae deletion strains, locus YOR061W, strain CKA2, hits give low values 0.986 | S. cerevisiae deletion strains, locus YOR069W, strain VPS5, hits give low values 1.01 | S. cerevisiae deletion strains, locus YOR070C, strain gyp1, hits give low values 0.971 | S. cerevisiae deletion strains, locus YOR080W, strain dia2, hits give low values 0.972 | S. cerevisiae deletion strains, locus YOR083W, strain WHI5 (second series), hits give low values 1.12 | S. cerevisiae deletion strains, locus YOR083W, strain WHI5, hits give low values 0.996 | S. cerevisiae deletion strains, locus YOR106W, strain vam3, hits give low values 0.927 | S. cerevisiae deletion strains, locus YOR136W, strain idh2, hits give low values 0.989 | S. cerevisiae deletion strains, locus YOR144C, strain elg1, hits give low values 0.992 | S. cerevisiae deletion strains, locus YOR184W, strain ser1, hits give low values 0.909 | S. cerevisiae deletion strains, locus YOR231W, strain MKK1, hits give low values 0.949 | S. cerevisiae deletion strains, locus YOR265W, strain rbl2, hits give low values 0.97 | S. cerevisiae deletion strains, locus YOR270C, strain vph1, hits give low values 0.799 | S. cerevisiae deletion strains, locus YOR290C, strain snf2, hits give low values 0.97 | S. cerevisiae deletion strains, locus YOR316C, strain cot1, hits give low values 0.988 | S. cerevisiae deletion strains, locus YPL051W, strain arl3, hits give low values 1 | S. cerevisiae deletion strains, locus YPL055C, strain LGE1, hits give low values 0.971 | S. cerevisiae deletion strains, locus YPL078C, strain atp4, hits give low values 0.985 | S. cerevisiae deletion strains, locus YPL106C, strain sse1, hits give low values 1.02 | S. cerevisiae deletion strains, locus YPL240C, strain hsp82, hits give low values 0.994 | S. cerevisiae deletion strains, locus YPL241C, strain CIN2, hits give low values 0.99 and 0.991 | S. cerevisiae deletion strains, locus YPL256C, strain CLN2, hits give low values 0.953 | S. cerevisiae deletion strains, locus YPR119W, strain clb2, hits give low values 0.983 | S. cerevisiae deletion strains, locus YPR141C, strain kar3, hits give low values 0.985 | S. cerevisiae deletion strains, locus YPR163C, strain tif3, hits give low values 0.981 | S. cerevisiae deletion strains, locus YPR167C, strain met16, hits give low values 0.984 | S. cerevisiae deletion strains, strain wtn01, hits give low values 0.987 | S. cerevisiae strains, strain wild type, hits give low values 0.993
